# Compound activity as filed in PubChem BioAssay.
# ELG1 genotox: qHTS screen for small molecules that induce genotoxicity in human embryonic kidney (HEK293T) cells expressing luciferase-tagged ELG1; AID 504466, 2011; hit rate 1.3% among 330,000; Potency, µM (titrated, usually from 46 µM), for inactives: at the highest dose activity change, positive = activation, actives largely listed as activators; HEK293T ELG1-luciferase reporter, luminescence, 16 h; further: % of control where 0% means no effect; nearly all actives have a fitted effect of over 60% in size
#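 DMSO vehicle served as control against compound-treated ELG1-luciferase HEK293T cells; exposure lasted 16 hr at 37 °C and 5% CO2, followed by ONE-Glo luminescence detection after 30 min.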
# SMN2 splice enh: qHTS Assay for Enhancers of SMN2 Splice Variant Expression; AID 1458, 2008; hit rate 2.8% among 210,000; Potency, µM (series often up to 46.1 µM), without a hit: at the top dose activity change, positive = activation, actives largely listed as activators; HEK293 SMN2-luciferase splicing reporter, luminescence, 30-36 h; further: % of control where 0% means no effect; nearly all actives have a fitted effect of over 55% in size
#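 HEK293 cells carry an SMN2 […]–luciferase reporter in which exon 7 inclusion puts luciferase in frame. Cells were plated 10-12 h before compound addition, then incubated 30-36 h at 37C. ONE-Glo luminescence was read; sodium butyrate at 4.5 mM final served as control.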
# FLuc counter: qHTS profiling assay for firefly luciferase inhibitor/activator using purifed enzyme and Km concentrations of substrates (counterscreen for miR-21 project); Luciferin 4-monooxygenase (Photinus pyralis), P08659; purified FLuc, Km substrates, luminescence inhibition; Potency, µM (highest dose often 57.5 µM), inactives show at the top dose activity change, negative = inhibition, hits mostly inhibitors; hit rate 6.9% among 360,000; AID 588342, 2011;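 further: plate controls were vehicle for no effect and reference inhibitor for full effect; nearly all actives have a fitted effect of over 55% in size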
# Target sequence (P08659 whole entry, looked up): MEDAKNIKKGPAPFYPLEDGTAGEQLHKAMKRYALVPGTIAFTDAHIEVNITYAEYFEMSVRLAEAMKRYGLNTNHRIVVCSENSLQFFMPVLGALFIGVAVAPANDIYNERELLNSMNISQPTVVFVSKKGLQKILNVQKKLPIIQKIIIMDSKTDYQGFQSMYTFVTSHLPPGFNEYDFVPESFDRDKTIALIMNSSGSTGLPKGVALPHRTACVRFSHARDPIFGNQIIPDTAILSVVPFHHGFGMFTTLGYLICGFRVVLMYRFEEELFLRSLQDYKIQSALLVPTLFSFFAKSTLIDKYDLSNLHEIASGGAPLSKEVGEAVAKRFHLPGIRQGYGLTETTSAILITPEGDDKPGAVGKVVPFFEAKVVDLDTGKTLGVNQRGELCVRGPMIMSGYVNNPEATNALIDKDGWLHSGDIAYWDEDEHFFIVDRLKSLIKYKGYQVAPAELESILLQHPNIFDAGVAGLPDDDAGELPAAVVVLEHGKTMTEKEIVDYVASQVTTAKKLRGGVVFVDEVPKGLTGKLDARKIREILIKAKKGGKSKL
#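 Purified P. pyralis luciferase (10nM final) with 10uM D-luciferin and 10uM ATP (Km levels) in 50mM Tris acetate pH 7.5, 10mM Mg acetate, 0.01% Tween-20, 0.05% BSA; qHTS 6-point titration, ~60 µM downward; luminescence read.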
# NPC1 prom act: qHTS Assay for NPC1 Promoter Activators | Huh7 NPC1 promoter luciferase reporter, 24 h | Potency, µM (top dose mostly 9.22 µM), without a hit: at the top dose activation, actives largely listed as activators | hit rate 2.4% among 320,000 | AID 485313, 2010; further: % of control where 0% means no effect; nearly all actives have a fitted effect of over 60% in size
#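 Cells: Huh7 expressing luciferase under the NPC1 promoter, 1500/well. Seeded 2 h, compound added, incubated 24 h at 37 °C. Luciferase reagent, 10 min ambient, then luminescence.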
# Rab9 prom act: qHTS Assay for Rab9 Promoter Activators; Huh7 Rab9 promoter-luciferase reporter, luminescence, 24 h; Potency, µM (top dose mostly 9.22 µM), for the others: top-dose activation, negative = inhibition, actives largely listed as activators; hit rate 2.8% among 320,000; further: % of control where 0% means no effect; nearly all actives have a fitted effect of over 60% in size
#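 Rab9 promoter-driven luciferase in stably transfected Huh7 cells; 1500 cells/well rested 2 h, exposed to compound in DMSO for 24 h at 37 °C, 5% CO2. Luminescence read 10 min after adding luciferase reagent at ambient temperature.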
# The depositor's hits bear a star; ? = inconclusive; / = no result given; [ ] = another dose, or the depositor's remark. In the library only some 7.5% were active in any assay of this set; here they are far more common. The call rests on the fitted dose curve; in most records, active means well fitted curve in the direction sought with a large enough effect; inconclusive means small, poorly fitted or top-dose-only effect, or another doubt; inactive means no such curve, though single readings can be large; an effect the other way counts as inactive or inconclusive. Potency means the concentration at half of the fitted maximal effect.
SMILES,ELG1 genotox,SMN2 splice enh,FLuc counter,NPC1 prom act,Rab9 prom act
CCOC(=O)/C(C#N)=C\c1ccc(CC)s1,?,-8.5%,10.7µM*,24.7%,-10.6%
CN(CC(=O)Nc1ccc(F)cc1)C(=O)c1cc(-c2ccco2)nc2ccccc12,-37.0%,/,?,-1.5%,10.3%
CC(=O)c1c(C)[nH]c(C(=O)Nc2cccc(C)n2)c1C,1.64µM*,/,8.49µM*,0.355µM*,0.447µM*
Cc1ccc(C(=O)Nc2sc3c(c2C(=O)O)CCCC3)o1,4.1%,/,12µM*,?,?
O=C(COc1ccccc1)N1CCN(c2ccccc2)CC1,0.7%,-27.3%,4.4%,-1.1%,0.3%
O=C(O)c1ccccc1Oc1ccc(Oc2ccccc2)cc1,-3.8%,/,?,-0.8%,0.6%
CCOc1ccc(C(=O)Nc2ccc(CN3CCOCC3)cc2)cc1Br,-5.8%,/,13.5µM*,1.3%,3.5%
O=C(COC(=O)c1cccc(OC(F)F)c1)Nc1cccc(S(=O)(=O)N2CCCC2)c1,-0.8%,/,/,/,/
CCC1CCCCN1CCCNC(=O)c1cn(CC)c2ccc(S(=O)(=O)N(C)C3CCCCC3)cc2c1=O (stereo not drawn),-0.5%,-6.0%,0.9%,-1.1%,2.2%
CCCCCc1ccc(-c2cn(Cc3cccc(OC)c3)nn2)cc1,-0.6%,/,?,-5.4%,-0.4%
CCSc1nsc(NC(=O)Nc2ccc(F)cc2F)n1,6.2%,/,5.36µM*,?,?
CC(C)(C)c1ccc(C(=O)Nc2cccc3c(=O)[nH][nH]c(=O)c23)cc1,?,-56.0%,0.849µM*,21.2%,?
COc1cccc(C(=O)Nc2ccc(Cl)c(C(F)(F)F)c2)c1,1.0%,-4.9%,21.3µM*,2.2%,?
CCCc1cc(=O)n2[nH]c(-c3ccco3)nc2n1,0.7%,-12.4%,15.1µM*,6.1%,-2.2%
Cc1ccc(Nc2ncnc3c2nc2n3CCCC2)c(Br)c1,/,/,3.79µM*,/,/
CCN1C/C(=C/c2sccc2C)c2nc3ccccc3c(C(=O)O)c2C1,0.1%,/,?,5.8%,0.3%
CCC(=O)Nc1cccc(NC(=S)NC(=O)c2ccccc2Cl)c1,-0.6%,-5.2%,?,?,3.55µM*
COc1ccc(F)cc1S(=O)(=O)N1CCCN(S(=O)(=O)c2cc(F)ccc2OC)CC1,-7.4%,-10.7%,8.0%[2.3 µM],-1.0%,0.5%
CCN(CCCNC(=O)c1nn(-c2ccc(OC)c(Cl)c2)c(=O)c2c1c1ccccc1n2C)c1ccccc1,/,-9.4%,-0.4%,/,/
COc1cc(OC)c(C(=O)OCC(=O)Nc2ccc(S(=O)(=O)N3CCOCC3)cc2)cc1OC,-2.2%,/,/,/,/
CCn1c(NCc2cccc(Cl)c2)nc2ccccc21,/,-3.3%,-1.7%,/,/
O=C(Nc1ccc2oc(-c3ccccc3)nc2c1)c1ccco1,?,12.6µM*,4.78µM*,1.78µM*,2.51µM*
Cc1ccc(NC(=O)c2ccoc2C)cc1C,?,15.8µM*,?,?,2.82µM*
O=C(Nc1ccc2oc(-c3ccncc3)nc2c1)c1ccc2c(c1)OCCO2,5.6%,/,1.69µM*,2.5%,2.0%
O=C(CCSc1ccccc1)N1CCCC1,?,11.2µM*,16.9µM*,2.51µM*,2.82µM*
SMILES,ELG1 genotox,SMN2 splice enh,FLuc counter,NPC1 prom act,Rab9 prom act
O=C(O)c1c(C(=O)O)c2ccccc2[nH]c1=O,/,15.0%,/,/,/
COc1ccc(/C=N\NC(=O)/C(=C\Nc2nccc(C)n2)NC(=O)c2ccccc2)cc1,-0.3%,-7.2%,15.1µM*,0.0%,-0.2%
Cc1cc(=O)n(C2CCS(=O)(=O)C2)[nH]1 (stereo not drawn),1.6%,/,3.0%,0.1%,-11.5%
Cc1cccc(-n2ncc3c(NCc4ccco4)ncnc32)c1,?,15.8µM*,12µM*,8.3%,?
COc1ccc(-n2nc(C(=O)NCC(=O)N3CCCCCC3)c3ccccc3c2=O)c(OC)c1,?,/,2.39µM*,11.5%,14.4%
CCCc1cc(=O)[nH]c(Nc2ccc(O)cc2C)n1,/,15.1%,-0.4%,/,/
CCOc1ccc(-c2cc(-c3nc(-c4cc(OC)c(OC)c(OC)c4)no3)[nH]n2)cc1,/,/,21.3µM*,/,/
COc1ccc(C(=O)/C=C\N2CCOCC2)cc1,?,/,23.9µM*,13.6%,15.1%
Cc1cc(C(=O)N/N=C/c2ccc(O)c(O)c2O)c(C)n1-c1ccccc1,-5.1%,-37.5%,10.7µM*,-0.4%,-2.9%
CCCc1c(C(=O)N/N=C/C(C)=C/c2ccco2)nnn1-c1nonc1N,1.4%,/,-18.2%,3.6%,0.0%
O=C(NCCO)c1ccc(Cl)cc1,/,-13.5%[9.22 µM],/,/,/
COc1ccc(C)cc1-n1nnnc1SCC(=O)c1ccc2c(c1)OCCO2,-3.8%,-1.0%,16.9µM*,4.2%,4.7%
O=C(Nc1cccnc1)c1cc2cc(Br)ccc2o1,5.17µM*,/,1.2µM*,2.51µM*,?
O=C(COc1ccc2c(c1)oc(=O)c1ccccc12)NCCCN1CCOCC1,-0.1%[9.26 µM],/,-4.8%,-4.9%,-4.0%
COC(=O)Cc1[nH]n(-c2nc3ccccc3s2)c(=O)c1C(C)=Nc1ccc(Cl)cc1,1.9%,/,12µM*,-44.3%,-57.7%
CCn1c(SCC(=O)Nc2ccccc2Br)nnc1-c1cnccn1,0.5%,/,0.3%,-4.8%,-2.2%
Cc1ccc(-c2csc(/C(C#N)=C(\O)CCl)n2)cc1,16.5%,-4.4%,10.7µM*,22.7%,?
CC12CCC(C(=O)Nc3nc4ccccc4s3)(OC1=O)C2(C)C (stereo not drawn),?,?,16.9µM*,?,?
CCOc1ccc(-c2cn3c(n2)sc2cc(C(=O)NCCCN4CCCCCC4)ccc23)cc1,/,/,-2.9%,/,/
CN(C)c1ccc(N=Cc2nc(-c3ccccc3)oc2OC(=O)c2cccc(Cl)c2)cc1,?,11.2µM*,?,?,4.47µM*
COc1cccc(C(=O)Nc2ccccc2-c2nc3ccccc3s2)c1,/,9.2%,-0.6%,/,/
CCc1ccc(NC(=O)c2cc(-c3cccs3)on2)cc1,10.4%,-8.4%,?,-1.8%,-0.5%
Cc1ccc(-c2cc(C(=O)NC3CCCC3)no2)cc1,?,/,2.13µM*,0.562µM*,2µM*
COc1ccccc1-c1cc(C(=O)N/N=C/c2ccoc2)c2ccccc2n1,1.7%,/,?,-1.5%,2.1%
COc1ccc(C(c2c(O)nc[nH]c2=O)c2c(O)nc[nH]c2=O)cc1,0.0%,/,3.5%,2.7%,-6.8%
O=C(O)c1cccc(Cn2c(Cl)c(/C=N/NC(=O)c3ccccc3Cl)sc2=O)c1,-0.3%,-3.9%,-15.6%,0.8%,-5.0%
O=C(CCSc1ccccc1)NC1CCCCCC1,0.1%,1.6%,10.7µM*,-0.1%,-7.6%
CCOC(=O)c1c(C)[nH]c(C(=O)NNC(=O)c2ccccc2)c1C,?,11.2µM*,6.75µM*,0.562µM*,1.78µM*
